Source: PubChem BioAssay (several laboratories)
The list is not random: actives were taken first. Their share in the collection is about 2%.
S1P3 antagonist = S1P3 (human) receptor antagonism; CHO S1P3 NFAT-BLA reporter, FRET fluorescence, antagonist mode; Q99500; 0.27% of 170,000 active; inhibition, % at 4.98 µM; AID 485;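 active = inhibition above the plate cutoff, the mean inhibition of test wells on that plate plus 3 SD, cut at about 28% in these data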;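 note: cells challenged with S1P at its EC80 of 0.8 µM; blue over green emission ratio from cleaved BLA substrate after 4 h stimulation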
Target sequence (Q99500 whole entry, looked up): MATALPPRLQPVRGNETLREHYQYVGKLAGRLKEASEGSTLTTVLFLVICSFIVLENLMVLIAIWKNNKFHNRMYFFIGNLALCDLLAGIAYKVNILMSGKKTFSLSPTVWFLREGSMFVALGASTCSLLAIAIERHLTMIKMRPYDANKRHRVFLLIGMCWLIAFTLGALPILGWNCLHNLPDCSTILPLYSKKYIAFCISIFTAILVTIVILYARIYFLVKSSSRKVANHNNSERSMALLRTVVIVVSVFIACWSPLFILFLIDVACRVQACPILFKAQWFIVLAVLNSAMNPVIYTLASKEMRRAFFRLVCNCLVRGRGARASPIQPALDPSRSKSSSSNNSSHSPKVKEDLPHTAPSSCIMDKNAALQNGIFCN
EP2 modulator = EP2 receptor (human) modulation | P43116 | EP2-expressing cells, cAMP HTRF FRET, PGE2 co-stimulation | induction, % at 25 µM | 0.83% of 260,000 active;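 active = compounds whose cAMP rise, as percent of the full-agonist control response, exceeds 60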;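 note: rat C6 glioma line stably carrying human EP2 under a CMV promoter; the protocol text gives 20 µM as final concentration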
S1P4 agonist = agonists of human S1P4 receptor | S1P4-expressing cell line, agonist reporter assay | 0.35% of 220,000 active | O95977 | activation, % at 4.98 µM | AID 1509; in the data active = activation above about 11%
S1P4 antag = antagonists of human S1P4 receptor; O95977; S1P4-expressing cells, antagonist mode, reporter read-out; inhibition, % at 4.98 µM; 0.26% of 220,000 active; in the data active = inhibition above about 29%
EP2 antag = inhibitors of human EP2 prostaglandin E2 receptor; inhibition, % at 25 µM; C6 glioma cells expressing human EP2, cAMP TR-FRET; cells stimulated with saturating PGE2; 0.52% of 260,000 active; P43116;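 active = percent inhibition above 40 after rounding to a whole number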;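 note: rat C6 glioma host cells with rolipram phosphodiesterase inhibitor present; the protocol text gives 20 µM as final concentration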
S1P4 agonist cf = human S1P4 agonism, confirmation; shares compounds with S1P4 agonist; S1P4 agonist cell-based reporter assay; activation, % at 4.98 µM; 7% of 740 active; in the data active = activation above about 12%
S1P1 ag = human S1P1 agonism as S1P4 agonist counter-screen. 4% of 740 active. shares compounds with S1P4 agonist. AID 1563. activation, % at 4.98 µM. S1P1 agonist cell-based assay, activation; in the data active = activation above about 21%
S1P4 antag cf = human S1P4 antagonism, confirmation; 71% of 520 active; S1P4-expressing cell line, antagonist mode, reporter read-out; AID 1524; inhibition, % at 4.98 µM; shares compounds with S1P4 antag; in the data active = inhibition above about 30%
S1P1 antagonist = human S1P1 antagonism as S1P4 antagonist counter-screen; 37% of 520 active; cell-based S1P1 antagonist counterscreen, inhibition; shares compounds with S1P4 antag; AID 1564; inhibition, % at 4.98 µM; in the data active = inhibition above about 40%;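 note: receptor stimulated with S1P near its EC80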
A number is an active result.

What do the screens show for `CCOc1ccc(C(=O)C(CCC(CN(C)C)C(=O)c2ccc(OCC)cc2)CN(C)C)cc1` (centres undefined)?
S1P3 antagonist: inactive; EP2 modulator: inactive; S1P4 agonist: inactive; S1P4 antag: 43; EP2 antag: inactive; S1P4 antag cf: 110; S1P1 antagonist: 52

What do the screens show for `COc1ccc2cc3c(N)nn(C(=O)Cc4ccccc4OC)c3nc2c1`?
S1P3 antagonist: inactive; EP2 modulator: inactive; S1P4 agonist: inactive; S1P4 antag: inactive; EP2 antag: inactive

How did COCC(=O)Nc1ccncc1 do in these assays?
EP2 modulator: inactive; EP2 antag: inactive

What do the screens show for `Clc1ccc(C2=NN(c3ccccc3)C(c3ccco3)C2)cc1` (centres undefined)?
S1P3 antagonist: inactive; EP2 modulator: inactive; S1P4 agonist: 20; S1P4 antag: inactive; EP2 antag: inactive; S1P4 agonist cf: 14; S1P1 ag: 30

Results for CCOC(=O)C1CCN(C(=O)c2cnn3c(C(F)F)cc(-c4ccc(C)cc4)nc23)CC1 ?
EP2 modulator: inactive; EP2 antag: inactive

How did CC(C)CN(Cc1c(O)ccc2ccccc12)CC(C)C do in these assays?
S1P3 antagonist: inactive; EP2 modulator: inactive; S1P4 agonist: inactive; S1P4 antag: inactive; EP2 antag: inactive

How did Cc1ccc(NC(=O)c2oc3ccc(S(=O)(=O)N4CCC5(CC4)OCCO5)cc3c2C)cc1C do in these assays?
S1P3 antagonist: inactive; EP2 modulator: inactive; S1P4 agonist: 49; S1P4 antag: inactive; EP2 antag: inactive; S1P4 agonist cf: inactive; S1P1 ag: inactive

Results for Cc1cc(C)n(-c2nc3ccccc3nc2N2CCCC2)n1 ?
EP2 modulator: inactive; S1P4 agonist: 87; S1P4 antag: inactive; EP2 antag: inactive; S1P4 agonist cf: inactive; S1P1 ag: inactive

What do the screens show for `O=C(CCC1CCCCC1)Nc1nccs1`?
S1P3 antagonist: inactive; EP2 modulator: inactive; S1P4 agonist: 126; S1P4 antag: inactive; EP2 antag: inactive; S1P4 agonist cf: inactive; S1P1 ag: inactive

How did O=C(CN1c2ccccc2Sc2ccccc21)NNC(=S)Nc1ccc(Cl)cc1 do in these assays?
S1P3 antagonist: inactive; EP2 modulator: inactive; S1P4 agonist: 94; S1P4 antag: inactive; EP2 antag: inactive; S1P4 agonist cf: inactive; S1P1 ag: inactive

What do the screens show for `CCOc1ccc(NC(=O)CSc2nnc(-c3ccc(Cl)cc3)o2)cc1`?
EP2 modulator: inactive; EP2 antag: inactive

Results for CN1CCC(CNC(=O)Cn2ccc3ccc(F)cc32)(N(C)C)CC1 ?
EP2 modulator: inactive; EP2 antag: inactive

What do the screens show for `CCC(C(=O)O)N1C(=O)/C(=C/C(C)=C/c2ccccc2)SC1=S` (centres undefined)?
S1P3 antagonist: inactive; EP2 modulator: inactive; S1P4 agonist: inactive; S1P4 antag: inactive; EP2 antag: inactive

Results for Cc1ccc(C(C(=O)NC2CCCC2)N(C(=O)c2ccco2)c2ccc3c(c2)OCCO3)cc1 (centres undefined) ?
EP2 modulator: inactive; EP2 antag: inactive

Results for CCc1ccc(NC(=O)N(CCN2CCOCC2)C2CCN(C(C)=O)CC2)cc1 ?
S1P3 antagonist: inactive; EP2 modulator: inactive; S1P4 agonist: 16; S1P4 antag: inactive; EP2 antag: inactive; S1P4 agonist cf: inactive; S1P1 ag: inactive

Results for Cc1ccc(Cl)cc1N1CCN(C(=O)c2ncoc2-c2cccs2)CC1 ?
EP2 modulator: inactive; EP2 antag: inactive

Results for Cc1ccc(Nc2cc(C)c3ccc(O)cc3n2)cc1C ?
S1P3 antagonist: inactive; EP2 modulator: inactive; S1P4 agonist: 11; S1P4 antag: 75; EP2 antag: inactive; S1P4 agonist cf: inactive; S1P1 ag: inactive; S1P4 antag cf: 80; S1P1 antagonist: inactive

How did O=C(Nc1ccnc(-c2cccnc2)n1)c1ccc(Cl)c(Cl)c1 do in these assays?
EP2 modulator: inactive; S1P4 agonist: 27; S1P4 antag: inactive; EP2 antag: inactive; S1P4 agonist cf: inactive; S1P1 ag: inactive

What do the screens show for `CCc1ccc2[nH]c(=O)c(C(c3nnnn3C(C)(C)CC)N3CCCCCC3)cc2c1` (centres undefined)?
EP2 modulator: inactive; EP2 antag: inactive

Results for N=c1n(CCN2CCCC2)c2ccccc2n1CC(O)c1ccc(Cl)c(Cl)c1 (centres undefined) ?
S1P3 antagonist: inactive; EP2 modulator: inactive; S1P4 agonist: 55; S1P4 antag: 38; EP2 antag: inactive; S1P4 agonist cf: inactive; S1P1 ag: inactive; S1P4 antag cf: 71; S1P1 antagonist: 60

What do the screens show for `CC1(C)CC(N(Cc2cccnc2)Cc2ccsc2)CC(C)(C)N1`?
EP2 modulator: inactive; EP2 antag: inactive

Results for C=CCOc1ccccc1CNc1ccc2c(c1)OCCO2 ?
S1P3 antagonist: inactive; EP2 modulator: inactive; S1P4 agonist: inactive; S1P4 antag: inactive; EP2 antag: inactive

Results for NC(=O)C1CCN(C2CC(=O)N(Cc3cccs3)C2=O)CC1 (centres undefined) ?
EP2 modulator: inactive; S1P4 agonist: 28; S1P4 antag: inactive; EP2 antag: inactive; S1P4 agonist cf: inactive; S1P1 ag: inactive

What do the screens show for `O=C(O)c1cccc(Nc2cc(Cl)c3nonc3c2[N+](=O)[O-])c1`?
S1P3 antagonist: inactive; EP2 modulator: inactive; S1P4 agonist: inactive; S1P4 antag: inactive; EP2 antag: inactive

What do the screens show for `Cc1nn(Cc2ccc(Cl)c(Cl)c2)c(C)c1NC(=O)c1cc(-c2ccc3c(c2)OCO3)on1`?
S1P3 antagonist: inactive; EP2 modulator: inactive; S1P4 agonist: 22; S1P4 antag: inactive; EP2 antag: inactive; S1P4 agonist cf: inactive; S1P1 ag: inactive

Results for CC(=O)Nc1ccc(S(=O)(=O)n2nc(-c3ccc(C)cc3)nc2N)cc1 ?
S1P3 antagonist: inactive; EP2 modulator: inactive; S1P4 agonist: 21; S1P4 antag: inactive; EP2 antag: inactive; S1P4 agonist cf: inactive; S1P1 ag: inactive

How did CC[C@H](Cn1nnc2ccccc2c1=O)NC(=O)c1ccco1 do in these assays?
EP2 modulator: inactive

Results for CCc1nn(CC(=O)NCc2ccco2)c(=O)c2cc3oc(C)cc3n12 ?
EP2 modulator: inactive

What do the screens show for `CCOC(=O)c1sc(NC(=O)CN2CCCC2)c(C(=O)OCC)c1C`?
S1P3 antagonist: inactive; EP2 modulator: inactive; S1P4 agonist: inactive; S1P4 antag: inactive

Results for Nc1cc(-c2ccco2)nn(CC(=O)NCc2ccc(Cl)cc2)c1=O ?
EP2 modulator: inactive; EP2 antag: inactive
